Test results reported in the supplement of paper PMC4466140.

Columns and labels:
Experiment in all cases: SPOT peptide array binding signal intensity (averaged, normalized) (arbitrary units (background-subtracted, floor 0; scale differs between SH3 domains)); higher = stronger binding of the SH3 domain to the peptide
SpBzz1-D2 = molecular target: SpBzz1-D2
Method in brief: (§1)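 The binding signal is the normalized, background-subtracted spot intensity averaged over replicates; its arbitrary units differ between domains. It was obtained by incubating 10 μg/ml GST-fused SH3 domains from four yeast species overnight at 4°C in TBS-based blocking buffer on cellulose membranes with synthetic 15-mer peptides, cysteines replaced by serines, then detecting with anti-GST antibody, HRP anti-mouse secondary and luminol.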

SpCyk3 = molecular target: SpCyk3
Method in brief: as §1

SpHof1 = molecular target: SpHof1
Method in brief: as §1

SpHof1-2 = molecular target: SpHof1-2
Method in brief: as §1

SpHof1-3 = molecular target: SpHof1-3
Method in brief: as §1

SpHse1 = molecular target: SpHse1
Method in brief: as §1

SpLsb1 = molecular target: SpLsb1
Method in brief: as §1

SpLsb4 = molecular target: SpLsb4
Method in brief: as §1

SpMyo1 = molecular target: SpMyo1
Method in brief: as §1

SpNbp2 = molecular target: SpNbp2
Method in brief: as §1

SpPex13 = molecular target: SpPex13
Method in brief: as §1

SpRvs167 = molecular target: SpRvs167
Method in brief: as §1

SpSla1-D1-D2 = molecular target: SpSla1-D1-D2
Method in brief: as §1

SpSla1-D3 = molecular target: SpSla1-D3
Method in brief: as §1

AgAbp1 = molecular target: AgAbp1
Method in brief: as §1

AgBbc1 = molecular target: AgBbc1
Method in brief: as §1

AgBem1-D1 = molecular target: AgBem1-D1
Method in brief: as §1

AgBzz1-D1 = molecular target: AgBzz1-D1
Method in brief: as §1

AgBzz1-D2 = molecular target: AgBzz1-D2
Method in brief: as §1

AgCyk3 = molecular target: AgCyk3
Method in brief: as §1

AgFus1 = molecular target: AgFus1
Method in brief: as §1

AgHof1 = molecular target: AgHof1
Method in brief: as §1

AgHse1 = molecular target: AgHse1
Method in brief: as §1

AgLsb1 = molecular target: AgLsb1
Method in brief: as §1

AgLsb4 = molecular target: AgLsb4
Method in brief: as §1

AgMyo5 = molecular target: AgMyo5
Method in brief: as §1

AgNbp2 = molecular target: AgNbp2
Method in brief: as §1

AgRvs167 = molecular target: AgRvs167
Method in brief: as §1

AgSho1 = molecular target: AgSho1
Method in brief: as §1

AgSla1-D1-D2 = molecular target: AgSla1-D1-D2
Method in brief: as §1

AgSla1-D3 = molecular target: AgSla1-D3
Method in brief: as §1

CaAbp1-D1 = molecular target: CaAbp1-D1
Method in brief: as §1

CaAbp1-D2 = molecular target: CaAbp1-D2
Method in brief: as §1

CaBbc1 = molecular target: CaBbc1
Method in brief: as §1

CaBem1-D1 = molecular target: CaBem1-D1
Method in brief: as §1

CaBzz1-D1 = molecular target: CaBzz1-D1
Method in brief: as §1

CaBzz1-D2 = molecular target: CaBzz1-D2
Method in brief: as §1

CaCyk3 = molecular target: CaCyk3
Method in brief: as §1

CaFus1 = molecular target: CaFus1
Method in brief: as §1

CaHof1 = molecular target: CaHof1
Method in brief: as §1

CaHse1 = molecular target: CaHse1
Method in brief: as §1

CaLsb1 = molecular target: CaLsb1
Method in brief: as §1

CaLsb4 = molecular target: CaLsb4
Method in brief: as §1

CaMyo5 = molecular target: CaMyo5
Method in brief: as §1

CaNbp2 = molecular target: CaNbp2
Method in brief: as §1

CaRvs167 = molecular target: CaRvs167
Method in brief: as §1

CaRvs167-3 = molecular target: CaRvs167-3
Method in brief: as §1

CaSho1 = molecular target: CaSho1
Method in brief: as §1

CaSla1-D1-D2 = molecular target: CaSla1-D1-D2
Method in brief: as §1

CaSla1-D3 = molecular target: CaSla1-D3
Method in brief: as §1

ScAbp1 = molecular target: ScAbp1
Method in brief: as §1

ScBbc1 = molecular target: ScBbc1
Method in brief: as §1

ScBem1-D1 = molecular target: ScBem1-D1
Method in brief: as §1

ScBzz1-D1 = molecular target: ScBzz1-D1
Method in brief: as §1

ScBzz1-D2 = molecular target: ScBzz1-D2
Method in brief: as §1

ScCyk3 = molecular target: ScCyk3
Method in brief: as §1

ScFus1 = molecular target: ScFus1
Method in brief: as §1

ScHof1 = molecular target: ScHof1
Method in brief: as §1

ScHse1 = molecular target: ScHse1
Method in brief: as §1

ScLsb1 = molecular target: ScLsb1
Method in brief: as §1

ScLsb2 = molecular target: ScLsb2
Method in brief: as §1

ScLsb3 = molecular target: ScLsb3
Method in brief: as §1

ScLsb4 = molecular target: ScLsb4
Method in brief: as §1

ScMyo3 = molecular target: ScMyo3
Method in brief: as §1

ScMyo5 = molecular target: ScMyo5
Method in brief: as §1

ScNbp2 = molecular target: ScNbp2
Method in brief: as §1

ScPex13 = molecular target: ScPex13
Method in brief: as §1

ScRvs167 = molecular target: ScRvs167
Method in brief: as §1

ScSho1 = molecular target: ScSho1
Method in brief: as §1

ScSla1-D1-D2 = molecular target: ScSla1-D1-D2
Method in brief: as §1

ScSla1-D3 = molecular target: ScSla1-D3
Method in brief: as §1

SpAbp1-D1 = molecular target: SpAbp1-D1
Method in brief: as §1

SpBbc1 = molecular target: SpBbc1
Method in brief: as §1

SpBzz1-D1 = molecular target: SpBzz1-D1
Method in brief: as §1

Measured: SPOT peptide array binding signal intensity

QPPLPSSAPPIPTSH
≤ 0: SpBzz1-D2 | SpCyk3 | SpHof1 | SpHof1-2 | SpHof1-3 | SpLsb1 | SpLsb4 | SpNbp2 | SpRvs167 | SpSla1-D1-D2
1: SpPex13
1080: SpMyo1
17.5: SpHse1
3.5: SpSla1-D3

PPIPIVPSSPAPPLP
833: CaMyo5
3.5: SpBbc1
47.5: CaNbp2
0.25: ScSla1-D3
2150: AgMyo5
1080: SpMyo1
≤ 0: AgAbp1 | AgBbc1 | AgBem1-D1 | AgBzz1-D2 | AgCyk3 | AgFus1 | AgHof1 | AgHse1 | AgLsb1 | AgLsb4 | AgNbp2 | AgRvs167 | AgSho1 | AgSla1-D1-D2 | AgSla1-D3 | CaAbp1-D1 | CaAbp1-D2 | CaBem1-D1 | CaBzz1-D1 | CaBzz1-D2 | CaCyk3 | CaFus1 | CaHof1 | CaHse1 | CaLsb1 | CaLsb4 | CaRvs167 | CaRvs167-3 | CaSho1 | CaSla1-D1-D2 | CaSla1-D3 | ScAbp1 | ScBbc1 | ScBem1-D1 | ScBzz1-D1 | ScBzz1-D2 | ScCyk3 | ScFus1 | ScHse1 | ScLsb1 | ScLsb2 | ScLsb3 | ScLsb4 | ScNbp2 | ScPex13 | ScRvs167 | ScSho1 | ScSla1-D1-D2 | SpAbp1-D1 | SpBzz1-D1 | SpBzz1-D2 | SpCyk3 | SpHof1 | SpHof1-2 | SpHof1-3 | SpLsb1 | SpLsb4 | SpNbp2 | SpPex13 | SpRvs167 | SpSla1-D1-D2 | SpSla1-D3
0.5: CaBbc1
2260: ScMyo3
1940: ScMyo5
1.5: ScHof1
26.8: SpHse1
28: AgBzz1-D1

HAPPLPPTAPPPPSL
1320: SpMyo1
≤ 0: AgAbp1 | AgBbc1 | AgBem1-D1 | AgBzz1-D1 | AgBzz1-D2 | AgCyk3 | AgFus1 | AgHse1 | AgLsb1 | AgLsb4 | AgNbp2 | AgRvs167 | AgSho1 | AgSla1-D1-D2 | AgSla1-D3 | CaAbp1-D1 | CaBbc1 | CaBem1-D1 | CaCyk3 | CaFus1 | CaHof1 | CaLsb1 | CaLsb4 | CaNbp2 | CaRvs167 | CaRvs167-3 | CaSho1 | CaSla1-D1-D2 | CaSla1-D3 | ScAbp1 | ScBbc1 | ScBem1-D1 | ScBzz1-D1 | ScBzz1-D2 | ScCyk3 | ScFus1 | ScHse1 | ScLsb1 | ScLsb2 | ScLsb3 | ScLsb4 | ScNbp2 | ScPex13 | ScRvs167 | ScSho1 | ScSla1-D1-D2 | SpAbp1-D1 | SpBzz1-D2 | SpCyk3 | SpHof1 | SpHof1-2 | SpHof1-3 | SpHse1 | SpLsb1 | SpLsb4 | SpNbp2 | SpPex13 | SpSla1-D3
7: SpSla1-D1-D2
1.5: CaHse1 | SpBbc1
792: CaMyo5
1750: ScMyo3
26.5: AgHof1
2: CaAbp1-D2 | CaBzz1-D1
2230: AgMyo5
1.75: ScSla1-D3
2.67: SpRvs167
148: SpBzz1-D1
6: CaBzz1-D2
2000: ScMyo5
40.5: ScHof1

ATKSASPTLPTRRSR
51: CaBem1-D1
986: CaBbc1
74.5: AgSla1-D1-D2
56: CaCyk3
35: CaFus1
133: AgBem1-D1
≤ 0: AgSho1
899: AgBbc1
45: AgBzz1-D2
1800: AgLsb4
5.5: AgMyo5
28: AgFus1
11.8: AgSla1-D3
6: CaMyo5
938: AgAbp1
2: AgCyk3
195: CaBzz1-D2
0.75: CaLsb1
434: CaAbp1-D1
192: AgRvs167
114: AgHse1
4: CaHof1
180: AgHof1
1090: CaAbp1-D2
8.75: CaHse1
6350: CaLsb4
223: CaBzz1-D1
39.5: AgNbp2
18.5: AgLsb1
99.5: AgBzz1-D1
